The text below walks through data of PubChem BioAssay.

Test [1] is described as follows: inhibitors of TNFa-induced NFkB p65 translocation, primary screen, imaging, HUVEC, MLSMR starter and 10KST1 sets (AID 438;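 active = inhibition above 20% together with a positive visual image hit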;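 note: compound added about 3h40 before a 20 min TNFalpha stimulation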;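 for inhibition: signal is the nuclear over cytoplasmic p65 intensity ratio per well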). Conditions: HUVEC TNFa-induced p65 nuclear translocation; cell count: measured here: nuclei count (cytotoxicity indicator), at 2.08 µM; inhibition: at 2 µM, stronger effect = higher value, 0% TNFa-plus-vehicle, 100% no-TNFa wells.
Test [2] is described as follows: inhibitors of mutant huntingtin aggregation, primary screen, imaging, exon1htt(103Q)mCFP cells, high-content imaging (AID 483;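 active = visual image review flags a hit and inhibition of aggregation exceeds 20%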;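 note: compound exposure lasted 3 days before fixation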;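 for nuclei count: percent of the per-plate median nuclei count of sample wells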). The settings on record: exon1htt(103Q)mCFP cell line, aggregate imaging, at 2 µM; inhibition of aggregation: stronger effect = higher value; nuclei count: measured here: cell count, toxicity.
A short description of test [3]: inhibitors of E-selectin induction by TNFa, primary screen, imaging, HUVEC, immunofluorescence, MLSMR starter and 10KST1 sets (AID 487;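 active = visually confirmed hit in the image check and inhibition above 20%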;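 for inhibition: signal is fraction of cell area covered by stained E-selectin grains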;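 for nuclei count: 100% = median nuclei count of all wells on the same plate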). The settings on record: HUVEC TNFalpha-induced E-selectin immunofluorescence imaging, at 2 µM; inhibition: stronger effect = higher value; nuclei count: measured here: cell number, toxicity.
Test [4] deals with Voltage-gated potassium channel subunit beta-2 (Rattus norvegicus) (UniProt P62483). Description: KvBeta enzyme negative modulators, primary screen, biochemical, NADPH fluorescence (AID 622;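 active = fluorescence slope higher than the sample average by over 3 SD, cut at about -0.22 in these data, passing the limit was not always enough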;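 note: slope of raw intensity against log time taken from 70 to 1610 s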). The settings on record: recombinant KvBeta, 4-cyanobenzaldehyde reduction, at 10 µM, stronger effect = higher value.
Voltage-gated potassium channel subunit beta-2 (Rattus norvegicus), sequence (P62483 whole entry, looked up): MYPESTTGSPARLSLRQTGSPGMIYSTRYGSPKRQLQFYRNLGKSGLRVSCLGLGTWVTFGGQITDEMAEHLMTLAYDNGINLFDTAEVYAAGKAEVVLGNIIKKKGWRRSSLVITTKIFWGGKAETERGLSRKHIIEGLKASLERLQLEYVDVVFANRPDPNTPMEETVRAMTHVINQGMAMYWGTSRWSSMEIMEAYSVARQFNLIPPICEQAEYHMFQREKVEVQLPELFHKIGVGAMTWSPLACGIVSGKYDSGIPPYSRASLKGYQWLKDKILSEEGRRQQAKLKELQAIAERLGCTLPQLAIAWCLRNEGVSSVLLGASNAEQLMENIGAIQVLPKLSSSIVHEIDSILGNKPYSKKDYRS
Test [5] has the same target. As to the kind of experiment: KvBeta positive modulators, primary screen, biochemical, NADPH fluorescence (AID 623;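 active = NADPH fluorescence slope more negative than the mean of all samples by about 3 SD, 99.7% confidence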;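 note: fluorescence intensity change per second fitted from 20 to 320 s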). Conditions: Recombinant KvBeta, NADPH fluorescence decrease slope, 10 min; at 10 µM; stronger effect = lower value.
In test [6] the target is Alpha-2C adrenergic receptor (Homo sapiens) (UniProt P18825). As to the kind of experiment: modulators of alpha2C/GIRK thallium flux, primary screen, cell-based, HEK293 alpha2C/GIRK1/2 (AID 624;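 active = fluorescence slope after compound addition differing from the mean of all screened samples at 99.7% confidence, in either direction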;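 note: slope of fluorescence ratio to pre-addition baseline per second over 15 to 24 s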). Conditions: thallium flux BTC fluorescence, at 10 µM, actives lie on both sides.
Alpha-2C adrenergic receptor (Homo sapiens), sequence (P18825 whole entry, looked up): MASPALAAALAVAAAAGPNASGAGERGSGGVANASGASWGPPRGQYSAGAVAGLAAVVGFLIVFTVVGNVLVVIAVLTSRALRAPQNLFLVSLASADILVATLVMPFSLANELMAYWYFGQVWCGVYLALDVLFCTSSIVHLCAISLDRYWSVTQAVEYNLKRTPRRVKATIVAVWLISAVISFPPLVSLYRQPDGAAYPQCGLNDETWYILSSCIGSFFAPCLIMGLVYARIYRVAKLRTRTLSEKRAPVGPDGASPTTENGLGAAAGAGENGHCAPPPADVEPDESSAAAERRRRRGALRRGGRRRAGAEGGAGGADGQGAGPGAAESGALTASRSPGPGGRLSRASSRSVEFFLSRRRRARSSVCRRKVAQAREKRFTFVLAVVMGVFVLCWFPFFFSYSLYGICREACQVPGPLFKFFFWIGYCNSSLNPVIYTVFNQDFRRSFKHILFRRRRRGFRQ
A short description of test [7]: inhibitors of Sendai virus-induced IRF3 signaling, primary screen, TLR/RLR signaling modifier project, cell-based, Sendai virus stimulus, luciferase, 10K MLSCN set (AID 602276;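 active = inhibition at or above 50% at 10 µM; inactive = inhibition below 50%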;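 note: firefly luciferase from ISG56 promoter only with Renilla not read in this screen; 0% = Sendai virus plus DMSO and 100% = medium plus DMSO without virus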). The settings on record: HEK293 RL24 IRF3 luciferase reporter, at 10 µM, stronger effect = higher value.
Test [8] can be described thus: inhibitors of poly I:C-induced TLR3 signaling, primary screen, cell-based, poly I:C stimulus, luciferase, 10K MLSCN set (AID 602277). Conditions: HEK293-TLR3 RL24 IRF3 luciferase reporter, at 10 µM, stronger effect = higher value. Background: Reporter assays use an easily measured gene product as a stand-in for the process of interest.

Calls of active or inactive are those of the source.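 Rule for the calls, unless noted: active = inhibition of the reporter signal at or above 50%; inactive = inhibition below 50%.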

Usually inhibition stands for the change of the read-out against control, counted positive when it falls. For `CN(C)c1ccc(C=Nc2ccc(N(C)C)cc2)cc1`, the cell count in test [1] is 345. In addition, the inhibition in test [1] was 3.4% (inactive); in test [3], 14.2% (inactive); in test [7], -5.99% (inactive); in test [8] it was -19% (inactive). Further, the inhibition of aggregation in test [2] was -8.7% (inactive). Besides, the nuclei count in test [2] came to 106%; in test [3], 118%. The fluorescence slope in test [4] is -0.512 (inactive). In test [5], the NADPH fluorescence slope is -3.7e-05 (inactive). The slope in test [6] was 0.00615 (inactive).

For `Nc1ccc(-c2ccc(N)cc2C(F)(F)F)c(C(F)(F)F)c1`, the cell count in test [1] stood at 510. The inhibition was -15.4% (inactive) in test [1], -3.6% (inactive) in test [3], 16.9% (inactive) in test [7] and 24% (inactive) in test [8]. Also, in test [2], the inhibition of aggregation was -0.4% (inactive). The nuclei count came to 96.5% in test [2] and 101% in test [3]. Also, the fluorescence slope in test [4] is -0.446 (inactive). In addition, the NADPH fluorescence slope in test [5] is -9.4e-05 (inactive). Besides, in test [6], the slope was 0.00482 (inactive).

On to `COCCOC(=O)c1cc(C(=O)c2cc(F)ccc2O)coc1=N`, for which the cell count in test [1] amounted to 473. For the same molecule, the inhibition in test [1] is -11.2% (inactive); in test [3], -92.3% (inactive); in test [7], 6.76% (inactive); in test [8], 11% (inactive). Further, in test [2], the inhibition of aggregation was 8.5% (inactive). Also, the values for the nuclei count in test [2] and in test [3] were 107% and 115%, respectively. Moreover, the fluorescence slope in test [4] was -0.597 (inactive). The NADPH fluorescence slope in test [5] is -1.1e-05 (inactive). Further, the slope in test [6] is 0.00549 (inactive).

Take `CCN(CC)S(=O)(=O)c1ccc(C(=O)N2CCN=C2SCc2cccnc2)cc1`: the cell count in test [1] worked out at 213. Also, the inhibition is -3.9% (inactive) in test [1], -32.1% (inactive) in test [3], -1.95% (inactive) in test [7] and 9.81% (inactive) in test [8]. Besides, the inhibition of aggregation in test [2] is -5.6% (inactive). Further, the values for the nuclei count in test [2] and in test [3] were 99.7% and 122%, respectively. Also, the fluorescence slope in test [4] was -0.587 (inactive). Further, the NADPH fluorescence slope in test [5] was -1.9e-05 (inactive). Moreover, the slope in test [6] is 0.0061 (inactive).

With `COc1ccc(CCNC(=O)CSc2nnc(CNc3ccc(Cl)cc3)o2)cc1OC`, the cell count in test [1] was determined as 241. Also, the inhibition in test [1] is -3.2% (inactive); in test [3], 10.2% (inactive); in test [7] it was 11.9% (inactive); in test [8], 19.4% (inactive). For the same molecule, in test [2], the inhibition of aggregation is 33.1% (active). Besides, the values for the nuclei count in test [2] and in test [3] were 72.1% and 63.5%, respectively. The fluorescence slope in test [4] was -0.594 (inactive). In addition, the NADPH fluorescence slope in test [5] is -1.9e-05 (inactive). In addition, the slope in test [6] is 0.0062 (inactive).

Regarding `COc1ccccc1NS(=O)(=O)c1ccc(OC)c(OC)c1`, in test [1], the cell count worked out at 401. For the same molecule, the inhibition was 5.5% (inactive) in test [1], 30.1% (inactive) in test [3], 1.27% (inactive) in test [7] and 24.3% (inactive) in test [8]. Besides, the inhibition of aggregation in test [2] is 0.8% (inactive). The nuclei count in test [2] turned out to be 101%; in test [3] it was 96%. Further, the fluorescence slope in test [4] is -0.484 (inactive). For the same molecule, the NADPH fluorescence slope in test [5] was -4.4e-05 (inactive). Further, the slope in test [6] was 0.00597 (inactive).

On to `CN1CCN(C(=O)C2(NC(=O)Nc3cccc(F)c3)CCCCC2)CC1`, for which the cell count in test [1] turned out to be 586. Besides, the inhibition is -33.7% (inactive) in test [1], -39.7% (inactive) in test [3], 3.99% (inactive) in test [7] and 3.07% (inactive) in test [8]. Moreover, in test [2], the inhibition of aggregation was -14.5% (inactive). Moreover, the nuclei count worked out at 105% in test [2] and 109% in test [3]. For the same molecule, the fluorescence slope in test [4] is -0.596 (inactive). The NADPH fluorescence slope in test [5] is -4.2e-05 (inactive). For the same molecule, the slope in test [6] is 0.00664 (inactive).

Consider `CCOC(=O)N1CCC(N2C(=O)c3ccccc3C2Nc2ccccc2C)CC1` (centres undefined), for which, in test [1], the cell count was determined as 568. Besides, the inhibition in test [1] was 5.8% (inactive); in test [3], -22.5% (inactive); in test [7] it was 3.88% (inactive); in test [8] it was 36.9% (inactive). Moreover, the inhibition of aggregation in test [2] is -4% (inactive). The values for the nuclei count in test [2] and in test [3] were 98.2% and 106%, respectively. The fluorescence slope in test [4] is -0.531 (inactive). The NADPH fluorescence slope in test [5] is -3.2e-05 (inactive). In addition, the slope in test [6] was 0.00624 (inactive).

Turning to `Cn1c(=O)oc2cc(S(=O)(=O)N3CCCC(C(=O)NCC4COc5ccccc5O4)C3)ccc21` (centres undefined), in test [1], the cell count is 751. Moreover, the inhibition in test [1] is -1.9% (inactive); in test [3] it was -40.9% (inactive); in test [7], -12.4% (inactive); in test [8] it was -5.33% (inactive). In test [2], the inhibition of aggregation was -6.6% (inactive). Moreover, the nuclei count in test [2] amounted to 105%; in test [3], 124%. For the same molecule, the fluorescence slope in test [4] was -0.575 (inactive). Further, the NADPH fluorescence slope in test [5] was 1.7e-05 (inactive). The slope in test [6] is 0.00726 (inactive).

Consider `CCOC(=O)N1CCC(NC(=O)Cc2ccc(-n3c(=O)[nH]c4ccccc4c3=O)cc2)CC1`, for which the cell count in test [1] came to 753. Moreover, the inhibition in test [1] was -5.8% (inactive); in test [3], -35.8% (inactive); in test [7], 0.617% (inactive); in test [8], -10.4% (inactive). For the same molecule, the inhibition of aggregation in test [2] is -8.3% (inactive). Further, the nuclei count in test [2] is 112%; in test [3] it was 115%. In test [4], the fluorescence slope is -0.527 (inactive). In addition, in test [5], the NADPH fluorescence slope was -1.5e-05 (inactive). For the same molecule, the slope in test [6] is 0.00585 (inactive).

For `Cc1cc(C)n(C(=O)CCCCCC(=O)n2nc(C)cc2C)n1`, the cell count in test [1] is 440. Further, the inhibition in test [1] is 5.5% (inactive); in test [3], -195% (inactive); in test [7], 18.5% (inactive); in test [8], 26.3% (inactive). The inhibition of aggregation in test [2] was 1.5% (inactive). For the same molecule, the nuclei count in test [2] and in test [3] was 116% in each case. Also, the fluorescence slope in test [4] is -0.524 (inactive). Further, the NADPH fluorescence slope in test [5] was 8.7e-06 (inactive). Also, the slope in test [6] was 0.0053 (inactive).

For the molecule `CCCCn1nnnc1NCc1cccs1`, the cell count in test [1] was 412. Further, the inhibition was 2.9% (inactive) in test [1], -66.2% (inactive) in test [3], 4.2% (inactive) in test [7] and -0.68% (inactive) in test [8]. For the same molecule, in test [2], the inhibition of aggregation is 0.4% (inactive). Also, the nuclei count in test [2] amounted to 105%; in test [3] it was 119%. The fluorescence slope in test [4] is -0.52 (inactive). Moreover, the NADPH fluorescence slope in test [5] is -1.2e-05 (inactive). In addition, the slope in test [6] is 0.00631 (inactive).

Regarding `N#CCCN(Cc1cccnc1)C(=O)Nc1ccc(Cl)c(Cl)c1`, the cell count in test [1] is 398. For the same molecule, the inhibition in test [1] is 3.1% (inactive); in test [3], -20.5% (inactive); in test [7], 15.4% (inactive); in test [8], 29.1% (inactive). Besides, in test [2], the inhibition of aggregation was -31.1% (inactive). In addition, the nuclei count turned out to be 109% in test [2] and 99.6% in test [3]. The fluorescence slope in test [4] was -0.449 (inactive). Besides, the NADPH fluorescence slope in test [5] was 5.4e-05 (inactive). Also, the slope in test [6] was 0.0054 (inactive).

As to `COC(=O)Cn1ncc2c(C)n(Cc3ccccc3)c(C)c2c1=O`, the cell count in test [1] worked out at 732. The inhibition was -5.2% (inactive) in test [1], -72.2% (inactive) in test [3], -29.4% (inactive) in test [7] and -89.1% (inactive) in test [8]. Further, in test [2], the inhibition of aggregation is 15.7% (inactive). In addition, the nuclei count in test [2] was found to be 88.1%; in test [3], 122%. For the same molecule, the fluorescence slope in test [4] was -0.563 (inactive). For the same molecule, in test [5], the NADPH fluorescence slope was -2.4e-05 (inactive). Also, the slope in test [6] is 0.00743 (inactive).
